Screens: PubChem, Broad Institute
PDI inh = inhibitors of human PDI, primary screen, biochemical, turbidity, single point, plate reader. actives 0.052% (n = 350,000). Protein disulfide-isomerase (Homo sapiens), P07237. inhibition, % at 10 µM. PDI insulin aggregation turbidity, A650, 90 min;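 active = mean inhibition across replicates of 30% or more, whatever share of single replicates reach that level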
PvdQ acylase = P. aeruginosa PvdQ acylase inhibitors, primary screen, biochemical, fluorescence, plate reader and imaging, single point; PvdQ acylase [Pseudomonas aeruginosa LESB58]; purified PvdQ acylase; inhibition, % at 10 µM; actives 0.063% (n = 340,000); AID 488965, 2010; in the data active = inhibition above about 30%, passing the limit was not always enough;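 also: 0% = vehicle neutral wells and 100% = reference inhibitor wells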
ERp5 inh = inhibitors of ERp5-driven insulin aggregation, primary screen, biochemical, turbidity, absorbance 650 nm, single point. actives 0.05% (n = 350,000). AID 651711, 2012. Protein disulfide-isomerase A6 (Homo sapiens), Q15084. 90 min. inhibition, % at 9.99 µM;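 active = mean replicate inhibition above about 25%, with every replicate also reaching it, limit read from the data, passing the limit was not always enough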
Target sequence (Q15084 whole entry, looked up): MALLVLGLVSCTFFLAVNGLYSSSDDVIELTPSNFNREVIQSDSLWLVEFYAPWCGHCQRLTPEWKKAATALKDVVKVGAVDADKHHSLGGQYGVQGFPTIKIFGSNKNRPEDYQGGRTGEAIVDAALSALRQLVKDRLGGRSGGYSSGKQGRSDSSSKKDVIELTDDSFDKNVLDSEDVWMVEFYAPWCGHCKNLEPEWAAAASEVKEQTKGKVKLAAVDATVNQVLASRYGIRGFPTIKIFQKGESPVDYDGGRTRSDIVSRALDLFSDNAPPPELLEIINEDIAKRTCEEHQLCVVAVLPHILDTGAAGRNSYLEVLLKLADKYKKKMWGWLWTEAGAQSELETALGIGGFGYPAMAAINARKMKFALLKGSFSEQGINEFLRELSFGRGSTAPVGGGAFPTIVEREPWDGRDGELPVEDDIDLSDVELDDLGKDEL
CaV13 ICDI inh = Primary screen for inhibitors of IQ motif and Ca2+-dependent inactivation inhibitor domain binding in CACNA1D, Förster resonance energy transfer in living cells, … | AID 743397 | inhibition, % at 12.3 µM | HEK cells, CFP/YFP FRET ICDI-IQ, plate reader, 10 min; percent FRET-ratio fall versus neutral wells | actives 0.098% (n = 340,000);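 active = mean replicate inhibition of at least 30% and at least 1% of replicates passing that level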;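 also: 0% = median of the neutral control wells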
* = called active by the depositor. Most compounds without a hit are left out; they make up all but 0.2% or so of the library.

How did CC(=O)OC[C@@H]1CN(Cc2ccccc2)C[C@H](n2cnc3c(N(C)C(C)C)ncnc32)O1 do in these assays?
PDI inh: 14.5; ERp5 inh: 8.6; CaV13 ICDI inh: 45.4*

How did COCC(=O)N1C[C@H](C)[C@@H](OC)CN(C)C(=O)c2cc(NC(=O)NC(C)C)ccc2OC[C@@H]1C do in these assays?
ERp5 inh: 3.7

How did Cc1ccc(C)c(S(=O)(=O)NC2CCSC2=O)c1 (centres undefined) do in these assays?
PDI inh: 1.9; PvdQ acylase: 79.0*; ERp5 inh: 7.5; CaV13 ICDI inh: -3.0

What do the screens show for `C[C@@H]1CN([C@@H](C)CO)C(=O)c2cccc(NS(=O)(=O)c3ccc(F)cc3)c2O[C@H]1CN(C)S(=O)(=O)c1ccccc1`?
ERp5 inh: 46.2*

Results for COc1ccc(-c2cnc3c(c2)C(=O)N([C@@H](C)CO)C[C@H](C)[C@H](CN(C)C(=O)Cc2ccccn2)O3)cc1 ?
ERp5 inh: 0.1

Results for COc1ccc(NC(=O)N(C)C[C@@H]2Oc3c(NC(=O)NC4CCCCC4)cccc3C(=O)N([C@H](C)CO)C[C@@H]2C)cc1 ?
ERp5 inh: 1.4

How did N#C/C(=C/c1ccco1)c1nc2ccccc2s1 do in these assays?
PDI inh: -8.2; PvdQ acylase: 41.5*; CaV13 ICDI inh: -4.6

Results for CSc1ccc(Cn2c(C)c(C(=O)NCc3cccc(C)c3)sc2=O)cc1 ?
PDI inh: -9.4; ERp5 inh: -6.5; CaV13 ICDI inh: -8.7

Results for C[C@@H]1CCCCO[C@@H](CN(C)C(=O)Nc2cccc3ccccc23)[C@H](C)CN([C@@H](C)CO)C(=O)c2cc(NC(=O)NC3CCCCC3)ccc2O1 ?
ERp5 inh: -6.9

Results for O=C(N[C@H]1CC[C@@H](CCn2cc(-c3ccccn3)nn2)O[C@@H]1CO)c1ccccc1 ?
ERp5 inh: -2.0

Results for O=C(C[C@H]1C=C[C@@H](NC(=O)Nc2ccc3c(c2)OCO3)[C@H](CO)O1)NCc1ccccc1 ?
ERp5 inh: 2.8

How did O=C(C[C@@H]1C[C@@H]2c3cc(NC(=O)NC4CCCC4)ccc3O[C@@H]2[C@H](CO)O1)NCc1ccc(Oc2ccccc2)cc1 do in these assays?
ERp5 inh: 3.8

How did COc1ccc(C2CC(c3ccccc3)=NN2c2ccc(S(N)(=O)=O)cc2)cc1 (centres undefined) do in these assays?
PDI inh: -0.5; PvdQ acylase: -36.6; ERp5 inh: 1.0; CaV13 ICDI inh: -2.4

Results for O=C(O)c1ccc(N2N=C(c3ccccc3)CC2c2ccccc2)cc1 (centres undefined) ?
PDI inh: 10.7; PvdQ acylase: -17.8; ERp5 inh: 2.7; CaV13 ICDI inh: 115.2*

Results for C/C=C/c1ccc2c(c1)O[C@@H](CN(C)S(C)(=O)=O)[C@H](C)CN([C@@H](C)CO)S2(=O)=O ?
ERp5 inh: 68.1*

What do the screens show for `COc1ccc(C2CC(c3ccccc3)=NN2c2ccc(C(N)=O)cc2)cc1` (centres undefined)?
PDI inh: 22.4; PvdQ acylase: -50.8; ERp5 inh: 1.4; CaV13 ICDI inh: 82.8*

How did CNC[C@@H]1Oc2c(NS(C)(=O)=O)cccc2C(=O)N([C@@H](C)CO)C[C@@H]1C do in these assays?
ERp5 inh: 1.1

What do the screens show for `C/C=C/c1ccc2c(c1)O[C@@H](CN(C)S(C)(=O)=O)[C@H](C)CN([C@H](C)CO)S2(=O)=O`?
ERp5 inh: 88.3*

Results for Cc1c(C(=O)NCc2ccc(Cl)c(Cl)c2)sc(=O)n1Cc1cccc(F)c1 ?
PDI inh: 5.5; ERp5 inh: 5.4; CaV13 ICDI inh: 39.1*

Results for C=Cc1ccc(Cn2c(C)c(C(=O)NCc3cccc(C)c3)sc2=O)cc1 ?
PDI inh: 9.7; ERp5 inh: 1.2; CaV13 ICDI inh: 69.1*

Results for COc1ccc(Br)c(Cn2c(C)c(C(=O)NCc3ccc4c(c3)OCCO4)sc2=O)c1 ?
PDI inh: -7.1; ERp5 inh: -2.3; CaV13 ICDI inh: 46.6*

What do the screens show for `C[C@H](CO)N1C[C@H](C)[C@H](CN(C)C(=O)Nc2ccc(C(F)(F)F)cc2)Oc2ccc(NC(=O)CCC(F)(F)F)cc2C1=O`?
ERp5 inh: -6.0

What do the screens show for `C/C=C/c1ccc2c(c1)O[C@@H](CN(C)Cc1cccnc1)[C@@H](C)CN([C@H](C)CO)S2(=O)=O`?
ERp5 inh: -0.4
